Data reported in ChEMBL document CHEMBL3988442, “University of Dundee, Small-Polar-MMV Screening Library” (2021).
In all, about 69,000 compounds went through this assay and about 950 (1.4%) showed an effect of 50% or more. Only a selection was taken, and strong results are over-represented in it overall.

Each compound was assayed on Mycobacterium tuberculosis (assay: Cornell M. t heat shock assay; also: in the data most compounds retested in dose-response had high values).
Assay type: functional, organism-based
Parameters: dose or concentration left out as unconfirmed

In order of rising “Percent Effect” value:
1. O=C(O)C(F)(F)F.c1cncc(N2CC[C@@H]3CN(CC4CC4)C[C@@H]3C2)c1  -51.37%
2. CN1CC(=O)N(c2ccsc2)CC12CCN(Cc1cnn(C)c1)C2.O=C(O)C(F)(F)F.O=C(O)C(F)(F)F (stereo not drawn)  -44.55%
3. O=C(O)C(F)(F)F.O=C(c1ccco1)N1CCOCC2(C1)CN(c1cccnc1)C(=O)CO2 (stereo not drawn)  -36.47%
4. O=C(NCc1cnc2n1CCN(CC1CC1)C2)C1CC1.O=C(O)C(F)(F)F  -32.01%
5. Cc1nc(CN2CCO[C@H]3[C@@H](OCc4cccnc4)CC[C@@H]32)cs1.O=C(O)C(F)(F)F.O=C(O)C(F)(F)F  -27.98%
6. O=C(O)C(F)(F)F.O=C(O)C(F)(F)F.O=C1COC2(CCN(CC3CCOCC3)CC2)CN1Cc1ccccn1  -24.93%
7. Cc1ncsc1CN1C[C@@H]2COC[C@]2(CNC(=O)c2ccccc2)C1.O=C(O)C(F)(F)F  -24.18%
8. c1ncn(CC2CCCN2Cc2cn3ccsc3n2)n1 (stereo not drawn)  -23.29%
9. O=C(Cc1ccccc1)N1CC[C@H]2[C@@H]1CCC(=O)N2Cc1ccncc1.O=C(O)C(F)(F)F  -22.84%
10. O=C(O)C(F)(F)F.O=C1N(CC2CC2)CCC12CCN(c1ncccn1)CC2  -22.74%
11. O=C(O)C(F)(F)F.O=C(O)C(F)(F)F.OCCN1CC2(CCN(CC3CC3)CC2)c2ccccc21  -22.04%
12. COCCN1CCCC12CCN(C(=O)CC1CCCC1)CC2.O=C(O)C(F)(F)F  -21.16%
13. CC(=O)N1[C@H](CN(C)C)C[C@@H]2CN(C(=O)c3cnc(C)cn3)CC[C@@H]21.O=C(O)C(F)(F)F  -17.11%
14. Cc1n[nH]c(C)c1CCC(=O)N[C@@H]1CCC[C@@H](Oc2ccccc2)[C@@H]1O  -15.12%
15. Cc1nc(C)n(CC2CCCCN2Cc2ncc(C(C)(C)C)o2)n1 (stereo not drawn)  -15.1%
16. Cc1nc2[nH]cnc(NCCCN3CCOCC3)c-2n1  -13.88%
17. O=C(O)C(F)(F)F.O=C(O)C(F)(F)F.O=S(=O)(c1cccnc1)N1C[C@H]2CCC[C@@]2(COc2ccccn2)C1  -13.75%
18. Cc1nn(C)c(C)c1C1CCCN1Cc1nc(N)c2ccccc2n1 (stereo not drawn)  -13.27%
19. Cc1cc(C)n(CC2CCCN2C(=O)c2cccnc2N(C)C)n1 (stereo not drawn)  -10.54%
20. N[C@@H]1CCC[C@@H](Oc2ccc(F)cc2Oc2ccccc2)[C@@H]1O  -7.942%
21. CN(C)CCN1C(=O)CCCC12CCCN(Cc1cccs1)C2.O=C(O)C(F)(F)F.O=C(O)C(F)(F)F (stereo not drawn)  -7.663%
22. Cc1nc(CN2C[C@@H]3CN(C(=O)C4CC4)C[C@@H]3C2=O)cs1.O=C(O)C(F)(F)F  -7.229%
23. O=C(CCC1CCCO1)NCCCO (stereo not drawn)  -7.133%
24. Cc1cc(CN2CC[C@H]3C(=O)N(c4ccccc4)CCO[C@H]3C2)no1.O=C(O)C(F)(F)F  -6.692%
25. Cc1nc(C)n(CC2CCCN2Cc2cn3ccccc3n2)n1 (stereo not drawn)  -6.655%
26. O=C(O)C(F)(F)F.O=c1ccc2c([nH]1)CCC(NCc1ccc(F)cc1)C2 (stereo not drawn)  -5.527%
27. COc1cc([C@@H]2N[C@H](c3nccs3)Cc3ccsc32)cc(OC)c1OC  -5.187%
28. COc1ccsc1C(=O)NCCNc1ccccc1  -5.187%
29. O=C(CCCNC(=O)C1CCCO1)Nc1ccc(Cl)cc1 (stereo not drawn)  -4.15%
30. Cc1nc(C)n(CC2CCCN2Cc2nc3ccccc3nc2C)n1 (stereo not drawn)  -3.804%
31. CCN1CCOCC2(CCCN(C(=O)c3conc3C)C2)C1.O=C(O)C(F)(F)F (stereo not drawn)  -3.777%
32. Cc1cnc(C(=O)N2CCC3(CCN3Cc3ccc(F)cc3)C2)cn1.O=C(O)C(F)(F)F (stereo not drawn)  -3.427%
33. CCc1noc(CNc2c(F)cccc2-n2cccn2)n1  -3.038%
34. CCCN1C[C@H]2CC[C@@H]1CN(Cc1cccc(-n3cccn3)c1)C2  -1.729%
35. Cc1nc2[nH]cnc(NCCN3CCOCC3)c-2n1  -1.565%
36. O=CO.c1cc2nccc(CC3CCCN(C4CCOCC4)CC3)c2cn1 (stereo not drawn)  -0.8025%
37. Cc1nc(C)n(CC2CCCN2Cc2nc(C)c3ccccc3n2)n1 (stereo not drawn)  -0.1749%
38. O=C(O)C(F)(F)F.O=C1[C@H]2CN(C(=O)[C@H]3CCCO3)C[C@H]2CN1CCN1CCCC1  -0.06274%
39. CCN(CC)c1ncc(CNC2CCc3ncnn3C2)s1 (stereo not drawn)  0.07548%
40. COc1cc(C)sc1C(=O)NCCC(=O)N(C)c1ccccc1  0.1249%
41. CC(C)(C)c1nnc(CNc2c(F)cccc2-n2cccn2)o1  0.6342%
42. CC(C)c1cc(NCC(O)c2ccncc2)n2nccc2n1 (stereo not drawn)  0.8571%
43. N[C@@H]1CCC[C@@H](Oc2ccc(F)cc2Oc2cccc(F)c2)[C@@H]1O  1.479%
44. O=C(O)C(F)(F)F.O=C1CCC2(CCN(Cc3ccc(F)cc3)CC2)N1Cc1ccccc1  1.967%
45. Cc1cnc(N2CCC3(CCCN3C(=O)c3ccco3)CC2)nc1.O=C(O)C(F)(F)F  2.375%
46. O=C(CCC1CCCO1)NS(=O)(=O)c1ccc(Cl)cc1 (stereo not drawn)  2.708%
47. CNC(=O)CNCc1c[nH]nc1-c1cc2ccccc2o1.Cl  4.817%
48. Cc1cc2nc(C(C)C)cc(NCCc3ccncc3)n2n1  5.483%
49. O=C(NC1CC1)N1CCC2(CC1)C(=O)NCCN2Cc1ccccc1.O=C(O)C(F)(F)F  5.553%
50. COc1ccc(OC)c([C@@H]2N[C@H](c3nccs3)Cc3ccsc32)c1  6.308%
51. Cn1c(CNc2c(F)cccc2-n2cccn2)cc(=O)n(C)c1=O  6.656%
52. Cc1cc2nc(C(C)C)cc(NC(C)c3nncn3C)n2n1 (stereo not drawn)  6.767%
53. COc1cc(NCC(c2ccccn2)N(C)C)ncn1 (stereo not drawn)  7.48%
54. CC(C)c1cc(NCC(O)CO)n2nccc2n1 (stereo not drawn)  7.568%
55. Cc1nc(C)n(CC2CCCN2Cc2ncc(C(C)(C)C)o2)n1 (stereo not drawn)  8.269%
56. CC(C)c1cnc(CNc2c(F)cccc2-n2cccn2)o1  8.854%
57. CC(C)CN1C(=O)C2(CCN(Cc3cccs3)C2)c2ccccc21.O=C(O)C(F)(F)F (stereo not drawn)  9.511%
58. CCc1c(C)sc2ncnc(N3CC[C@@H](N4CCC(O)CC4)[C@H](O)C3)c12  10.29%
59. Cc1cc2nc(C(C)C)cc(NCc3ccncc3)n2n1  10.36%
60. Cc1noc(C)c1C(=O)N[C@@H]1CCC[C@@H](Oc2ccccc2)[C@@H]1O  10.41%
61. CCN(CC)Cc1nc2c(o1)CN(S(=O)(=O)c1cccs1)C2.O=C(O)C(F)(F)F  10.46%
62. CN(C)C(=O)CC1CC2(CCN(CC3CC3)CC2)Oc2ccccc21.O=C(O)C(F)(F)F (stereo not drawn)  11.01%
63. CCc1c(C)sc2ncnc(N3CC[C@@H](N4CCOCC4)[C@H](O)C3)c12  11.35%
64. CC(C)c1cc(NCC(O)c2ccc(F)cc2)n2nccc2n1 (stereo not drawn)  13.68%
65. O=C(CNc1cccc(S(=O)(=O)C(F)F)c1)NCc1ccco1  18.67%
66. CC(C)c1cc(NCC(C)N2CCCC2)n2nccc2n1 (stereo not drawn)  19.07%
67. CCCN1C[C@H]2CC[C@@H]1CN(Cc1ccc(Cn3cccn3)cc1)C2  25.45%
68. Cc1cc(C)n(CC2CCCN2CCS(=O)(=O)c2ccccc2)n1 (stereo not drawn)  25.73%
69. COCCN1CCC12CCN(C(=O)c1ccc(C)nc1)C2.O=C(O)C(F)(F)F (stereo not drawn)  29.56%
70. O=C(NCc1ccco1)Nc1cccc(S(=O)(=O)C(F)F)c1  31.42%
71. O=C(CCCNC(=O)NCC1CCCO1)Nc1ccc(Cl)cc1 (stereo not drawn)  40.56%
72. COc1cccc([C@@H]2N[C@H](c3nccs3)Cc3ccsc32)c1OC  50.14%
73. CN[C@@H]1CCC[C@@H](Oc2ccccc2Oc2ccc(C)cc2)[C@@H]1O  50.23%
74. Cc1cc2nc(C(C)C)cc(NCCc3cccn3C)n2n1  51.31%
75. Cc1nc(C)n(CC2CCCN2Cc2cn3ccsc3n2)n1 (stereo not drawn)  52.44%
76. Cc1cc(C)n(CC2CCCN2Cc2ncc(C(C)(C)C)o2)n1 (stereo not drawn)  52.86%
77. O=C(O)C(F)(F)F.c1cnc(N2CCC3(CC2)CN(CC2CC2)c2ccccc23)nc1  54.56%
78. Cn1ccnc1CNc1c(F)cccc1-n1cccn1  55.71%
79. COc1cc(C)sc1C(=O)NCCNc1ccccc1  57.16%
80. Cc1nc2[nH]cnc(NCCN3CCCC3)c-2n1  57.49%
81. CCc1c(C)sc2ncnc(N3C[C@H](O)[C@@H](N4CCCC4)C3)c12  59.45%
82. O=C(CC1CCCO1)NCCCC(=O)Nc1ccc(Cl)cc1 (stereo not drawn)  63.53%
83. O=C(CCc1ccco1)Nc1cccc(S(=O)(=O)C(F)F)c1  70%
84. Cc1nc(C)n(CC2CCCN2Cc2nc(N)c3ccccc3n2)n1 (stereo not drawn)  90.98%
85. Cc1cc(C)n(CC2CCCN2Cc2nc(N)c3ccccc3n2)n1 (stereo not drawn)  96.02%
86. Cc1ccc(C(=O)N2CCC3(CCN3Cc3ccc(F)cc3)C2)cn1.O=C(O)C(F)(F)F (stereo not drawn)  99.27%
87. Cc1ccc(Oc2cc(F)ccc2O[C@@H]2CCC[C@@H](N)[C@H]2O)cc1  103.2%
88. O=C(CCC1CCCO1)NCCCC(=O)Nc1ccc(Cl)cc1 (stereo not drawn)  104.2%
89. Cc1cnc(CNc2c(F)cccc2-n2cccn2)o1  105%
90. CC(C)c1cc(NCC(O)c2ccccn2)n2nccc2n1 (stereo not drawn)  105.1%
91. CCCN1C[C@H]2CC[C@@H]1CN(Cc1ccc(-n3cccn3)cc1)C2  105.3%
92. CCCC(CNc1cc(C(C)C)nc2ccnn12)N(C)C (stereo not drawn)  105.9%
93. Cc1cc2nc(C(C)C)cc(NCC(c3ccccn3)N(C)C)n2n1 (stereo not drawn)  107.7%
